ATXN2 expr inh: Primary qHTS for Inhibitors of ATXN expression; HEK-293 ATXN2-luciferase reporter, luminescence, 24 h; Potency, µM (series often up to 57 µM), inactives show top-dose activity change, negative = inhibition, most hits filed as inhibitors; 360,000 compounds, 0.72% hits; AID 1745845, 2022; note: % is set by controls: 0 for no effect and ±100 for the full control effect; nearly all actives have a fitted effect of over 55% in size
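ATXN2-luciferase reporter cells (luciferase flanked by upstream and downstream ATXN2 gene portions) were treated 24 h at 37 °C with compounds at up to 57 uM. SteadyGlo luminescence gave expression; GF-AFC fluorescence gave viability.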
HT1080NT lethal: qHTS for induction of synthetic lethality in tumor cells producing 2HG: qHTS for the HT-1080-NT fibrosarcoma cell line; HT-1080-NT fibrosarcoma viability, CellTiter-Glo ATP luminescence, 48 h; Potency, µM (top dose mostly 46.1 µM), for the others: at the top dose activity, negative = less viability, usual class: cytotoxic; 360,000 compounds, 1.6% hits; AID 686970, 2013;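 note: NT is the 2HG producing partner of a matched IDH1 knockdown line; 0% = DMSO-treated cells and -100% = media-only wells without cells; nearly all actives have a fitted effect of over 55% in size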
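A 48-hour cytotoxicity screen used HT-1080-NT cells plated 2 hours before compound delivery. ATP-based CellTiter-Glo luminescence measured viability, normalized to DMSO and no-cell controls.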
ATXN viability: Viability Counterscreen for Primary qHTS for Inhibitors of ATXN expression | S2 cells (HEK-293 line with an ATXN2-luciferase reporter) viability, CellTiter-Fluor protease fluorescence, 24 h | Potency, µM (top dose mostly 56.7 µM), usual class: cytotoxic | 400,000 compounds, 0.49% hits; note: nearly all actives have a fitted effect of over 40% in size
HT1080 IDH1KD tx: qHTS for induction of synthetic lethality in tumor cells producing 2HG: qHTS for the HT-1080-IDH1KD cell line; HT-1080 IDH1 knockdown viability, ATP luminescence, 48 h; Potency, µM (titrated, usually from 46.1 µM), for inactives: at the highest dose activity, negative = toxicity, hits mostly cytotoxic; 360,000 compounds, 2% hits; AID 686971, 2013;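 note: 0% = DMSO wells and -100% = cell-free medium wells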
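Luminescent ATP read-out (CellTiter-Glo, 10 min at room temperature) after 48 h compound exposure at 37 °C gave viability of IDH1-knockdown HT-1080 cells. Activity was normalised to DMSO and cell-free wells, then fitted as concentration-response curves.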
KB-3-1 tox: qHTS assay for MDR1-selective chemotherapeutics: Primary screen using the parental adenocarcinoma cell KB-3-1; 400,000 compounds, 1.4% hits; Potency, µM (series often up to 46.1 µM), actives largely listed as cytotoxic; AID 1347075, 2019; KB-3-1 viability, CellTiter-Glo ATP luminescence, 72 h; note: % is set by controls: 0 for no effect and ±100 for the full control effect; nearly all actives have a fitted effect of over 60% in size
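Luminescent ATP read-out (CellTiter-Glo) measures survival of drug-naive KB-3-1 cells after 72 h compound exposure at 37 °C. Titration series was screened from lowest to highest concentration, with DMSO vehicle plates as background controls.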
KB-V1 cytotox: qHTS assay for MDR1-selective chemotherapeutics: Primary screen using the drug-selected MDR subline cells KB-V1 | AID 1347076, 2019 | 400,000 compounds, 3.4% hits | Potency, µM (doses to about 46.1 µM), hits mostly cytotoxic | KB-V1 MDR cells viability, CellTiter-Glo, 72 h; note: % is set by controls: 0 for no effect and ±100 for the full control effect; nearly all actives have a fitted effect of over 60% in size
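Cells of the MDR subline KB-V1 are plated, dosed with compound at multiple concentrations, and incubated 72 h at 37 degrees C; CellTiter-Glo is then added and luminescence read after 10 min.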
Active calls of the source: *; i = inactive; ? = inconclusive; . = no result given. The list is not random: actives were taken first. Their share in the collection is about 6.2%. Calls come from the whole dose curve; as a rule, active = well fitted curve in the direction sought with a large enough effect; inconclusive = small, poorly fitted or top-dose-only effect, or another doubt; inactive = no such curve, though single readings can be large; an effect the other way counts as inactive or inconclusive. Potency is the fitted concentration of half-maximal effect.

SMILES	ATXN2 expr inh	HT1080NT lethal	ATXN viability	HT1080 IDH1KD tx	KB-3-1 tox	KB-V1 cytotox
Cc1nn(Cc2ccccc2)c(C)c1/C=N/NC(=O)CNc1cccc(C(F)(F)F)c1	.	-22.5%	.	-28.6%	?	i
CNC(=O)c1ccc2c(c1)N=C(C)c1cc(C)ccc1S2	2.1%	.	i	.	18.4µM*	?
CCOC(=O)C1C(=O)CC(C)(O)C(C(=O)OCC)C1c1ccccc1 (stereo not given)	26.3%	16.0%	i	17.4%	i	i
Cc1ccc(C(=O)N2c3ccccc3N(Cc3ccccc3)C(=O)C2(C)C)cc1	?	-29.8%	i	?	i	6.51µM*
Cc1ccccc1-c1nc(NCC2CC2)nc2ccsc12	-4.6%	-1.4%	i	-11.7%	i	i
CN(C)CCn1c(=N)n(CC(O)c2ccc(Cl)c(Cl)c2)c2ccccc21 (stereo not given)	-21.8%	23.1µM*	?	?	?	i
O=C(CN(c1cccc(Br)c1)S(=O)(=O)c1ccccc1)N/N=C/c1cc([N+](=O)[O-])ccc1O	?	7.31µM*	i	14.6µM*	?	i
Cn1c(N2CCCCC2)nc2c1c(=O)n(Cc1cccc(Br)c1)c(=O)n2C	10.4%	5.0%	?	15.2%	i	10.3µM*
COc1ccc(CC(=O)Nc2ccc3nc(N4CCCCC4)cc(C)c3c2)cc1	-24.4%	.	i	.	i	i
CC(C)Cn1c(CNC(=O)c2ccccc2)nc2ccccc21	-1.9%	-2.8%	i	1.4%	i	?
CN(CCC(=O)Nc1ccc(Cl)cc1)Cc1ccccc1	-19.8%	20.6µM*	i	14.6µM*	?	i
Cc1ccn2c(=O)c(C(=O)Nc3ccc(F)c(C(F)(F)F)c3)cnc2c1	2.4%	.	i	.	i	i
COc1ccc2c(C)nc(N/C(N)=N/S(=O)(=O)c3ccc(C)cc3)nc2c1	-23.3%	-22.3%	i	-21.6%	i	i
COc1ccc(C(=O)NCc2ccc3c(c2)OCO3)cc1S(=O)(=O)NCc1ccc(Cl)cc1	-3.8%	-3.5%	?	-11.4%	i	i
CCCc1cc(=O)[nH]c(SCc2cc(C(=O)OC)c(C)o2)n1	-4.5%	-9.9%	i	-10.1%	i	i
CN1[C@@H]2CC[C@H]1CC(OC(=O)[C@@H](CO)c1ccccc1)C2 (stereo not given in full)	.	.	i	.	.	.
Cc1ccc(S(=O)(=O)NCCC(c2ccccc2)c2ccco2)cc1 (stereo not given)	-1.0%	-1.3%	i	-6.2%	i	23.1µM*
CCCCCn1c(=O)[nH]c2cc(C(=O)NCCCN(C)Cc3ccccc3)ccc2c1=O	.	0.0%	?	6.2%	?	20.6µM*
CCN(CC)C(=S)Nc1ccc(Cl)c(Cl)c1	3.2%	4.2%	i	10.5%	?	23.1µM*
O=C(c1ccc2c(c1)N(Cc1ccccc1)C(=O)c1ccccc1S2)N1CCCC1	-13.6%	9.3%	i	1.7%	i	2.31µM*
COc1ccc(CN2CCc3nnc(CCc4ccccc4)n3CC2)c(OC)c1C	.	.	i	.	.	.
Cc1ccc(C)c2c1NC(C(=O)O)C1CC=CC21 (stereo not given)	.	.	.	.	i	?

Source: PubChem
